The full data set covers some 8,800 targets. This sample favours those with a hit. About 0.5% of all pairs of compound and target were hits. A number with no mark means an inactive call.
Compound: Cn1cncc1[C@@](N)(c1ccc(Cl)cc1)c1ccc2c(c1)c(-c1cccc(Cl)c1)cc(=O)n2C [tipifarnib]
Experiment: log2 fold change, soluble protein after heating vs DMSO (PISA); higher = thermal stabilisation; K562 lysate, 10 uM; active = over 0.2 and 3.5 SD of the protein, either way, in both replicates (recomputed)
In short: (§1)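 To prepare the extract, K562 pellets were dounce-homogenised in PBS pH 7.4 with 1 mM MgCl2, giving crude material at 1 mg/mL protein. This was treated with 10 μM compound for 30 min, then heated in aliquots for 3 min over 48°C-58°C before pooling and addition of NP-40 to 0.5% at 4°C. Centrifugation at 21,000xg for 90 min left soluble protein in the supernatant, which TMTpro 16plex LC-MS/MS quantified with equalised channel sums. Results are log-two fold changes in thermal stability compared with solvent controls, from duplicates.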

UniProt Q8IVJ1, sequence (Q8IVJ1 whole entry, looked up): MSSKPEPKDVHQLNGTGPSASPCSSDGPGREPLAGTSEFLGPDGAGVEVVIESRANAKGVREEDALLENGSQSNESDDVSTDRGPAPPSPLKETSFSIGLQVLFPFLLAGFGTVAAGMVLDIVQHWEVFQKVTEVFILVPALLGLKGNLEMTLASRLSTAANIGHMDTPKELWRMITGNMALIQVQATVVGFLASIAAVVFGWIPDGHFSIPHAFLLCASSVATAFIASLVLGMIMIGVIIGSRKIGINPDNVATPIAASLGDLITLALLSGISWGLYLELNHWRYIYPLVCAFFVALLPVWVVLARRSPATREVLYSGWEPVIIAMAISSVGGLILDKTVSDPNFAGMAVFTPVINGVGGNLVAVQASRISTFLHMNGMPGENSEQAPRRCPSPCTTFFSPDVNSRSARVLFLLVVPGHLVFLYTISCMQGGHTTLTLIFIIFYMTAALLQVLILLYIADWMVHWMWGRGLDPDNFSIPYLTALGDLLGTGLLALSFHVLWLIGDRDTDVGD
UniProt Q9Y2D2, sequence (Q9Y2D2 whole entry, looked up): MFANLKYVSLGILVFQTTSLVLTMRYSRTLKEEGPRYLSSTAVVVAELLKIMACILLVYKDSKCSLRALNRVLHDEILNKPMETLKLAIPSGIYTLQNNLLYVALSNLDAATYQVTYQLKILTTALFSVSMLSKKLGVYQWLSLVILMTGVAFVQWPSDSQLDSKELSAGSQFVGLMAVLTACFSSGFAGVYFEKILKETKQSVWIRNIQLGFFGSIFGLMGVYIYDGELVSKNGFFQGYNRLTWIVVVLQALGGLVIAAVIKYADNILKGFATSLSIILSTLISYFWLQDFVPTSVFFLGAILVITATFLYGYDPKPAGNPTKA
UniProt Q13487, sequence (Q13487 whole entry, looked up): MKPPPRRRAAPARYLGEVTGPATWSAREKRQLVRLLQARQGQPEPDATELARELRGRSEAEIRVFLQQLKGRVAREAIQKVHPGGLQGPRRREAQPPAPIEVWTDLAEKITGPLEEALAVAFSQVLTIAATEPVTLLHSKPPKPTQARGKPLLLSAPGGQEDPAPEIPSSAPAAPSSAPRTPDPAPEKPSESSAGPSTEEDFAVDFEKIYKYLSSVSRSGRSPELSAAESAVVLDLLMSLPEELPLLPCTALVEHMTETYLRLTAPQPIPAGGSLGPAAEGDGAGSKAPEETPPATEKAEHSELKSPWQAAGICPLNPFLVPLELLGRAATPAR
UniProt Q15544, sequence (Q15544 whole entry, looked up): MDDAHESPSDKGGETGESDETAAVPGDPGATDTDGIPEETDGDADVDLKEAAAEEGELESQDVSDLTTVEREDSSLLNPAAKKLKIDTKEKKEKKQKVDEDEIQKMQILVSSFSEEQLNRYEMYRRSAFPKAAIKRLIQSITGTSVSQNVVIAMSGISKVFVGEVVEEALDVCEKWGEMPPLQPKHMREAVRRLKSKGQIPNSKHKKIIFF
UniProt O94768, sequence (O94768 whole entry, looked up): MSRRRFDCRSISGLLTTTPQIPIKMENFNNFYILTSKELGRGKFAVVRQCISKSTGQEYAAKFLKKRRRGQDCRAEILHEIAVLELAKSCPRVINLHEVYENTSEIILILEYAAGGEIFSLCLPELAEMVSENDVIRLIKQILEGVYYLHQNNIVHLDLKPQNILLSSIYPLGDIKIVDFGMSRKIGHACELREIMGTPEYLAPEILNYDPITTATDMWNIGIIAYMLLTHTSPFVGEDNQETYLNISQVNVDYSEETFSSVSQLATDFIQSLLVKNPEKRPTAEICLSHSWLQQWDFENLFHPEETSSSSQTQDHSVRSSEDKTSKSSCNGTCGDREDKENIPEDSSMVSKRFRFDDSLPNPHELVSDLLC
UniProt P51532, sequence (P51532 whole entry, looked up): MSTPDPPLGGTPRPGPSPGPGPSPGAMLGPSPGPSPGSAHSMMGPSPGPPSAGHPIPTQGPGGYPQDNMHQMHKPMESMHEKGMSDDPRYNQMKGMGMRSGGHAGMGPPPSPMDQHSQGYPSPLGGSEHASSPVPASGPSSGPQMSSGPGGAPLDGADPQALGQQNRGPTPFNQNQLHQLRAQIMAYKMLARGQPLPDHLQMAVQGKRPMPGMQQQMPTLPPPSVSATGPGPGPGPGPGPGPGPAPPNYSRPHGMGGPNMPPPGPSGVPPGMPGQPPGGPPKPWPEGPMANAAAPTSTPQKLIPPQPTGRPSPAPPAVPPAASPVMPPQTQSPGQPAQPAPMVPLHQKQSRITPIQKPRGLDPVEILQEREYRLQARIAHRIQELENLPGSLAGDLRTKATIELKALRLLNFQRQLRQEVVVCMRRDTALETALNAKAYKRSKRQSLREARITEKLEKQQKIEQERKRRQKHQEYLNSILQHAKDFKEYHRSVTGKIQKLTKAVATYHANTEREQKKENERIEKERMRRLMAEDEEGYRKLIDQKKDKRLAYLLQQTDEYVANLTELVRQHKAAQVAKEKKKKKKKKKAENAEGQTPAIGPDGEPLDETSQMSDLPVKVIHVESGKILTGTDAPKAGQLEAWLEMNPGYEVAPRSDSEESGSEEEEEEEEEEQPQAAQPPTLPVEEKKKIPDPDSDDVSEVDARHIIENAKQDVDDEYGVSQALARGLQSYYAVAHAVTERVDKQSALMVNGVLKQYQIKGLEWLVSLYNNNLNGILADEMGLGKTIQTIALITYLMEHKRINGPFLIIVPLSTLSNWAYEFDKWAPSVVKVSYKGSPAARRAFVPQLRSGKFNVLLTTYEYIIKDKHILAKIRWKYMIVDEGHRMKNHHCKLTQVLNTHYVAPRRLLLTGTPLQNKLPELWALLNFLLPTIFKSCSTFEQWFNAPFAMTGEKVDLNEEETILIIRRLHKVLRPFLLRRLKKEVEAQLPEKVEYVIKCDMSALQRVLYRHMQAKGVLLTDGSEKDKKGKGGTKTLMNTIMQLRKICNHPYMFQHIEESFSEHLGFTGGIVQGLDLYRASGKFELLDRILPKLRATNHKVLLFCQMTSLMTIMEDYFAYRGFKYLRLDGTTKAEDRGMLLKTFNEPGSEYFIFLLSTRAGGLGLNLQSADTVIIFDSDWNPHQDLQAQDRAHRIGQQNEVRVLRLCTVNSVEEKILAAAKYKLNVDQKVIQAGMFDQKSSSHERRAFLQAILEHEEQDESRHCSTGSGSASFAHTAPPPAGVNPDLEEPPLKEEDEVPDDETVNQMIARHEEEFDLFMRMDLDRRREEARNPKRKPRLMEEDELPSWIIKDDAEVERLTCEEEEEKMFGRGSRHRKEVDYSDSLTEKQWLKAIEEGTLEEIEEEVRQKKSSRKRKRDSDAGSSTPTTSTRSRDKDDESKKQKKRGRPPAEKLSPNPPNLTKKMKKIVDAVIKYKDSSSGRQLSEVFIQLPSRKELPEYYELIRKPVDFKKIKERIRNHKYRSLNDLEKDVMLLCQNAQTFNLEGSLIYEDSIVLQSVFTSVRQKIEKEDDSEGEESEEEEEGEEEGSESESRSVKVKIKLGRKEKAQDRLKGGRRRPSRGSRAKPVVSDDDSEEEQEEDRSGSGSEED
UniProt Q9Y2H1, sequence (Q9Y2H1 whole entry, looked up): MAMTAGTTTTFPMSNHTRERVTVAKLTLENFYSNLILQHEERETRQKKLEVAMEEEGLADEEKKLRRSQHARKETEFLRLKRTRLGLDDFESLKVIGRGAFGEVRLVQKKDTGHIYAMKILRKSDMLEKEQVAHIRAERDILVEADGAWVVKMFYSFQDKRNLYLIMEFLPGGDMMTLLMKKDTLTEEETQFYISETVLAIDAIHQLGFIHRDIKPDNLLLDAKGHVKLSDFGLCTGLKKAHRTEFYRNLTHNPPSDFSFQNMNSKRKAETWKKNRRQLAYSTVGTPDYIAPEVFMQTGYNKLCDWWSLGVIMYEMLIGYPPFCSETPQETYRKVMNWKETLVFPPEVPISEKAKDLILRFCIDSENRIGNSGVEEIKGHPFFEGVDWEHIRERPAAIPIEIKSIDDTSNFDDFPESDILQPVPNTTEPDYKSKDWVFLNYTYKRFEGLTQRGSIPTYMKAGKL
UniProt Q13309, sequence (Q13309 whole entry, looked up): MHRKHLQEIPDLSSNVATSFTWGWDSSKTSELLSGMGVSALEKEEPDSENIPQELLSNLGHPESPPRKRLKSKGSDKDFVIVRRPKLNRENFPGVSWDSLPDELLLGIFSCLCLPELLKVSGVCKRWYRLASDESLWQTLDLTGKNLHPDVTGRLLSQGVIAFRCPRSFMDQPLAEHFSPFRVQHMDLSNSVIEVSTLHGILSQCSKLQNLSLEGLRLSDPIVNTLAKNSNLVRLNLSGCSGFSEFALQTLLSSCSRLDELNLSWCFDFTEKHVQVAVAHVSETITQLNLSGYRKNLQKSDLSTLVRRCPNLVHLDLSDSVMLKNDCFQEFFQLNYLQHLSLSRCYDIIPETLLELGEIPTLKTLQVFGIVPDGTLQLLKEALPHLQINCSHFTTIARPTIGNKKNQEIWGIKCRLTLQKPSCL
UniProt O95793, sequence (O95793 whole entry, looked up): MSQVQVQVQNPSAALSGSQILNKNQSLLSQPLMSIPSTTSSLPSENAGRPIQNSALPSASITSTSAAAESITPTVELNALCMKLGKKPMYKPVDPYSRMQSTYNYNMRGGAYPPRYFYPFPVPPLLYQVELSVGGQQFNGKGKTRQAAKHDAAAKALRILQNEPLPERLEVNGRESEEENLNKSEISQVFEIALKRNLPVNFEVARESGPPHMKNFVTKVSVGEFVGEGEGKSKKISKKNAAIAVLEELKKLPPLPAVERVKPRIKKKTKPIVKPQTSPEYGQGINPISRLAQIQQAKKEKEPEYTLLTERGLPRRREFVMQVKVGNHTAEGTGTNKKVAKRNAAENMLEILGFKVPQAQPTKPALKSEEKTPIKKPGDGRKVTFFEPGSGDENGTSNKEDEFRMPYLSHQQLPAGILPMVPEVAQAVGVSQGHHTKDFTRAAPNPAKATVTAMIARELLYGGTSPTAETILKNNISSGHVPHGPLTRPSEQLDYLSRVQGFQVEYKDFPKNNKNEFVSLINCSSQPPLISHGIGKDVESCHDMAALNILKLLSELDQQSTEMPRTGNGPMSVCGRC

Row | Target | log2 fold change
1 | STK17A (UniProt Q9UEE5) | -0.387
2 | SNRPD2 (UniProt K7EJB5) | -0.075
3 | SNAPC2 (UniProt Q13487) | -0.106
4 | STAR (UniProt P49675) | 0.203
5 | TAOK2 isoform 2 (UniProt Q9UL54) | 0.031
6 | SMARCA4 isoform 4 (UniProt P51532) | 0.239
7 | SLC41A1 (UniProt Q8IVJ1) | -0.02
8 | SSX5 isoform 2 (UniProt O60225) | 0.061
9 | STAU1 isoform 3 (UniProt O95793) | 0.032
10 | SYK (UniProt P43405) | -0.002
11 | SIN3B (UniProt O75182) | 0.086
12 | SKP2 (UniProt Q13309) | -0.035
13 | SLU7 (UniProt O95391) | -0.029
14 | SZT2 (UniProt Q5T011) | -0.019
15 | SLC40A1 (UniProt Q9NP59) | -0.118
16 | SNIP1 (UniProt Q8TAD8) | -0.149
17 | SLC25A36 (UniProt Q96CQ1) | -0.119
18 | STK38L (UniProt Q9Y2H1) | 0.04
19 | SLC35A3 isoform 2 (UniProt Q9Y2D2) | 0.069
20 | SNAP23 isoform 2 (UniProt O00161) | -0.016
21 | SLCO4A1 (UniProt Q96BD0) | 0.076
22 | STK17B (UniProt O94768) | -0.08
23 | TAF11 (UniProt Q15544) | 0.057

Compound: NC(=O)Nc1cc(-c2cccc(F)c2)sc1C(=O)N[C@H]1CCCNC1
Experiment: as above
In short: as §1

Row | Target | log2 fold change
24 | SNRPD2 (UniProt K7EJB5) | -0.082
25 | SNAPC2 (UniProt Q13487) | 0.029
26 | STAR (UniProt P49675) | -0.135
27 | SLC12A6 isoform 2 (UniProt Q9UHW9) | -0.055
28 | SMARCA4 isoform 4 (UniProt P51532) | 0.16
29 | SLC41A1 (UniProt Q8IVJ1) | -0.003
30 | STAU1 isoform 3 (UniProt O95793) | 0.088
31 | SYK (UniProt P43405) | -0.095
32 | SIN3B (UniProt O75182) | 0.077
33 | SKP2 (UniProt Q13309) | 0.295
34 | SLU7 (UniProt O95391) | 0.086
35 | SLC40A1 (UniProt Q9NP59) | 0.167
36 | STK26 isoform 3 (UniProt Q9P289) | 0.203
37 | SLC25A36 (UniProt Q96CQ1) | -0.08
38 | STK38L (UniProt Q9Y2H1) | 0.552 (active)
39 | SPAG1 (UniProt Q07617) | 0.007
40 | SLC35A3 isoform 2 (UniProt Q9Y2D2) | 0
41 | SHB (UniProt Q15464) | -0.026
42 | STK17B (UniProt O94768) | 0.634
43 | TAF11 (UniProt Q15544) | 0.046

— the supplement of paper PMC10849652
